In the library only some 6.8% were active in any assay of this set; here they are far more common.
DPM-DC inhibit: S. pneumoniae DPM-DC inhibitors, primary screen, biochemical, PK/LDH-coupled NADH fluorescence | 65,000 tested, 0.49% active | calls only at 10 µM | AID 556, 2006 | purified DPM-DC | diphosphomevalonate decarboxylase (Streptococcus pneumoniae D39);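 active = the 320 compounds with the highest percent inhibition in the single-dose primary screen, excluding strongly autofluorescent ones, cut at about 32% in these data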;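 note: kinetic rate of NADH fluorescence loss reporting ADP formed by the decarboxylase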
Autofluor 339: intrinsic fluorescence of library compounds, ex339/em460 – biochemical, MLSMR library, data from DPM-DC assay, artefact control, profiling panel. compound autofluorescence, ex339/em460 nm, NADH buffer; active compounds read high; 1 = no-compound wells, NADH background. fluorescence fold increase at 10 µM. 65,000 tested, 5.5% active;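 active = at 10 µM, mean starting fluorescence two-fold or more over control wells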;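 note: signal is the first read of a kinetic run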
Spn PMK inh: S. pneumoniae PMK inhibitors, primary screen, biochemical, mevalonate pathway, pilot trial included. phosphomevalonate kinase (Streptococcus pneumoniae D39). purified PMK, PK/LDH-coupled NADH absorbance 340 nm. inhibition, % at 10 µM. 65,000 tested, 0.49% active;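 active = top-ranked compounds by inhibition in the single 10 µM screen, taking a fixed number of the strongest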;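 note: 0% = full reaction with DMSO carrier and 100% = background rate without enzyme reaction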
NADH coupling: inhibitors of PK/LDH coupling enzymes, profiling panel, artefact control, biochemical, MLSMR library. AID 774, 2007. IC50, µM (titrated, usually from 10 µM), for the others: at the highest dose inhibition. 65,000 tested, 0.02% active. coupled PK/LDH NADH assays, four targets;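 active = single-dose screening hits from any of four coupled enzyme assays that gave an IC50 when retested across doses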;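 note: the DPM-DC format reads NADH fluorescence rather than 340 nm absorbance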
MK inhibit: S. pneumoniae MK inhibitors, primary screen, biochemical, PK/LDH-coupled NADH absorbance | mevalonate kinase [Streptococcus pneumoniae D39] | purified MK, PK/LDH-coupled NADH absorbance 340 nm | inhibition, % at 10 µM | 65,000 tested, 0.48% active;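 active = ranked among the strongest by inhibition in the single 10 µM screen, a fixed top-ranked set picked for dose follow-up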
Abs 340nm: compound light absorbance at 340 nm, profiling panel, artefact control, biochemical, MLSMR library, data from PS, PMK, MK assays; compound absorbance at 340 nm, fold over control; fold change at 10 µM; 65,000 tested, under 10 active; AID 708, 2007;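 active = at 10 µM dose, initial 340 nm absorbance at least 2 fold that of control wells; inactive = change under 2 fold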;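 note: initial absorbance extrapolated from kinetic A340 decline of NADH oxidation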
Starred values were filed as active, the others as inactive.

What do the screens show for `CC1=C(C(=O)N2CCOCC2)C(c2ccccc2F)C2=C(CCCC2=O)N1` (stereo not given)?
Autofluor 339: 2.94*; Spn PMK inh: 7.0; NADH coupling: 4.0%; MK inhibit: 6.0; Abs 340nm: 1.06

Results for O=c1c2ccccc2ncn1Cc1nc2ccccc2s1 ?
DPM-DC inhibit: inactive; Autofluor 339: 1.08; Spn PMK inh: 0.0; NADH coupling: 2.0%; MK inhibit: 7.0; Abs 340nm: 1.08

Results for COc1cc2c(cc1NC(=O)c1ccc3c(c1)OCO3)oc1ccccc12 ?
DPM-DC inhibit: active; Autofluor 339: 3.04*; Spn PMK inh: 0.0; NADH coupling: 13.0%; MK inhibit: 5.0; Abs 340nm: 1.15

Results for Cc1cc(OCCOCCN2CCCC2)ccc1C(C)C ?
DPM-DC inhibit: inactive; Autofluor 339: 1.14; Spn PMK inh: 2.0; NADH coupling: 14.0%; MK inhibit: 41.0*; Abs 340nm: 1.09

How did COC(=O)C1CCN(S(=O)(=O)Cc2ccccc2)CC1 do in these assays?
DPM-DC inhibit: inactive; Autofluor 339: 1.06; Spn PMK inh: 11.0; NADH coupling: 11.0%; MK inhibit: 7.0; Abs 340nm: 1.03

What do the screens show for `COc1ccc(C2N3CC4(C)CN2CC(C)(C3)C4O)cc1` (stereo not given)?
DPM-DC inhibit: inactive; Autofluor 339: 1.1; Spn PMK inh: 2.0; NADH coupling: 2.0%; MK inhibit: 5.0; Abs 340nm: 1.01

What do the screens show for `Cc1ccc(-c2nnn(CC(=O)N(CC(=O)NCC3CCCO3)c3ccc(F)c(Cl)c3)n2)o1` (stereo not given)?
DPM-DC inhibit: inactive; Autofluor 339: 1.05; Spn PMK inh: 44.0*; NADH coupling: 15.0%; MK inhibit: 0.0; Abs 340nm: 1.06

Results for O=c1[nH]c(=O)n(Cc2ccccc2)c2nc(-c3ccco3)cc(C(F)(F)F)c12 ?
Autofluor 339: 4.89*; Spn PMK inh: 9.0; NADH coupling: 5.0%; MK inhibit: 1.0; Abs 340nm: 1.1

What do the screens show for `C=CCNc1nc2c3ccccc3n(C(C)=O)c2s1`?
DPM-DC inhibit: inactive; Autofluor 339: 1.09; Spn PMK inh: 8.0; NADH coupling: 5.0%; MK inhibit: 6.0; Abs 340nm: 1.02

How did COc1ccc2cc(S(=O)(=O)N3CCCCC3)ccc2c1S(=O)(=O)N1CCCCC1 do in these assays?
DPM-DC inhibit: inactive; Autofluor 339: 1.08; Spn PMK inh: 12.0; NADH coupling: 8.0%; MK inhibit: 10.0; Abs 340nm: 1.05

Results for O=C1c2ccccc2C(O)N1Cc1ccco1 (stereo not given) ?
DPM-DC inhibit: inactive; Autofluor 339: 1.07; Spn PMK inh: 10.0; NADH coupling: 6.0%; MK inhibit: 8.0; Abs 340nm: 1.02

How did CCN1CC=C2C(C#N)=C(N)C(C#N)(C#N)C(CCc3ccccc3)C2C1 (stereo not given) do in these assays?
Autofluor 339: 5.1*; Spn PMK inh: 6.0; NADH coupling: 7.0%; MK inhibit: 8.0; Abs 340nm: 1.05

How did CCC1(c2ccccc2)NC(=O)N(CC(=O)Nc2cccc(C#N)c2)C1=O (stereo not given) do in these assays?
DPM-DC inhibit: inactive; Autofluor 339: 1.08; Spn PMK inh: 7.0; NADH coupling: 5.0%; MK inhibit: 8.0; Abs 340nm: 1

How did CC(C)(CC(=O)N1CCN(c2ccc(Cl)cc2)CC1)CC1=NS(=O)(=O)c2ccccc2N1 do in these assays?
DPM-DC inhibit: inactive; Autofluor 339: 1.16; Spn PMK inh: 1.0; NADH coupling: 3.0%; MK inhibit: 7.0; Abs 340nm: 1.02

Results for COc1ccc(CN2CCC(C(=O)N3CCN(c4ccccc4F)CC3)CC2)cc1OC ?
DPM-DC inhibit: inactive; Autofluor 339: 1.11; Spn PMK inh: 0.0; NADH coupling: 17.0%; MK inhibit: 52.0*; Abs 340nm: 1.07

What do the screens show for `O=c1c2ccccc2nc(N2CCN(c3ccccc3)CC2)n1Cc1ccccc1`?
DPM-DC inhibit: inactive; Autofluor 339: 1.07; Spn PMK inh: 11.0; NADH coupling: 7.0%; MK inhibit: 8.0; Abs 340nm: 1.03

What do the screens show for `COC(=O)C1(C)NC(=O)c2ccccc2N1` (stereo not given)?
Autofluor 339: 2.08*; Spn PMK inh: 2.0; NADH coupling: 4.0%; MK inhibit: 5.0; Abs 340nm: 1.06

What do the screens show for `CCCn1c(CCC(=O)O)ccc1-c1cccs1`?
Autofluor 339: 0.33; Spn PMK inh: 3.0; NADH coupling: 6.0%; MK inhibit: 9.0; Abs 340nm: 1

How did Cc1ccc2[nH]c(=O)c(CN(Cc3ccc4c(c3)OCO4)Cc3nnnn3Cc3ccco3)cc2c1 do in these assays?
DPM-DC inhibit: inactive; Autofluor 339: 1.09; Spn PMK inh: 11.0; NADH coupling: 4.0%; MK inhibit: 8.0; Abs 340nm: 1.01

What do the screens show for `CC(=O)Nc1ccc(OCC=C(Cl)Cl)cc1`?
DPM-DC inhibit: inactive; Autofluor 339: 1.01; Spn PMK inh: 6.0; NADH coupling: 6.0%; MK inhibit: 7.0; Abs 340nm: 1.02

How did CC1(C)CC(=O)C2=C(C1)Nc1ccccc1NC2c1ccccn1 (stereo not given) do in these assays?
DPM-DC inhibit: inactive; Autofluor 339: 0.99; Spn PMK inh: 16.0; NADH coupling: 8.0%; MK inhibit: 6.0; Abs 340nm: 1.21

What do the screens show for `Cc1ccc2nc(NC(=O)c3ccc(Cl)s3)sc2c1`?
Autofluor 339: 2.07*; Spn PMK inh: 5.0; NADH coupling: 3.0%; MK inhibit: 1.0; Abs 340nm: 1.1

What do the screens show for `CCc1cc2c(=O)c(-c3nc4ccccc4n3C)c(C)oc2c(CN2CCN(CCO)CC2)c1O`?
Autofluor 339: 2.23*; Spn PMK inh: 0.0; NADH coupling: 3.0%; MK inhibit: 6.0; Abs 340nm: 1.16

What do the screens show for `CCCC(C(=O)NC1CCCC1)N(CC1CCCO1)C(=O)c1snc(C(N)=O)c1N` (stereo not given)?
DPM-DC inhibit: inactive; Autofluor 339: 2.79*; Spn PMK inh: 11.0; NADH coupling: 14.0%; MK inhibit: 18.0; Abs 340nm: 1.04

How did CC(C)C(c1nnnn1Cc1ccccc1)N1CCN(Cc2ccc3c(c2)OCO3)CC1 (stereo not given) do in these assays?
DPM-DC inhibit: inactive; Autofluor 339: 1.1; Spn PMK inh: 14.0; NADH coupling: 8.0%; MK inhibit: 10.0; Abs 340nm: 1.02

How did CCCc1cc(-c2[nH]ncc2-c2ccc3c(c2)OCCCO3)c(O)cc1O do in these assays?
DPM-DC inhibit: inactive; Autofluor 339: 1.14; Spn PMK inh: 7.0; NADH coupling: 4.0%; MK inhibit: 5.0; Abs 340nm: 1.03
